High-throughput results from PubChem.
This is one part of a sample in which hits are shown more often than they occur.
IMPase Li cell: membrane-permeable IMPase blocker, potentiated with lithium; CHO-M1 cells, IP1 TR-FRET (IP-One), carbachol + lithium; Potency, µM (top dose mostly 59.4 µM), for inactives: top-dose activity, negative = IMPase inhibition, most hits filed as inhibitors; 210,000 compounds, 0.35% hits;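 further: IP1 builds up when IMPase is blocked and the TR-FRET signal falls; potency means the concentration at half of the fitted maximal effect; plate controls were basal vehicle for no effect and high inhibitor control for full effect; nearly all actives have a fitted effect of over 50% in size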
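Concentration–response in CHO-M1 cells, lithium-potentiated; 30 min at 37C. IP1 detected by competitive TR-FRET after 10 min lysis at RT. Hill-fitted AC50.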
NPSR antag: antagonists of human neuropeptide S receptor cAMP signaling; Q6W5P4; CHO-NPSR cells, cAMP TR-FRET, antagonist mode; Potency, µM (highest dose often 38.3 µM), inactives show at the top dose activity change, negative = inhibition, most hits filed as inhibitors; 220,000 compounds, 1% hits; further: potency means the concentration at half of the fitted maximal effect; nearly all actives have a fitted effect of over 50% in size
Target sequence (Q6W5P4 whole entry, looked up): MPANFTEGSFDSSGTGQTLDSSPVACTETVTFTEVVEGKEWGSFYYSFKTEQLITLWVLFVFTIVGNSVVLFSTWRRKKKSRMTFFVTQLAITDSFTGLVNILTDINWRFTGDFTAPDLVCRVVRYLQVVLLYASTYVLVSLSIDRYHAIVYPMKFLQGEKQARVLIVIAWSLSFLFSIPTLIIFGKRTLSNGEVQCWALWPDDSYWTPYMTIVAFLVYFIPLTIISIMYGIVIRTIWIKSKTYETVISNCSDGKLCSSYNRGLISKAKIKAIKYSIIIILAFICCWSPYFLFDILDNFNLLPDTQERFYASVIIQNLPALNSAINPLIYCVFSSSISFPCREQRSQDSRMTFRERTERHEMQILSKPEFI
IMPase cell inh: IMPase inhibition in cells | P97697 | CHO-M1 cells, IP1 accumulation, HTRF TR-FRET ratio | inhibition (IP1 accumulation), % at 46.1 µM | 120,000 tested, under 10 active | AID 901; active means well fitted curve in the direction sought with a large enough effect in the signal ratio, not every such curve was filed as active; inconclusive means small, poorly fitted or top-dose-only effect, or a change in a side signal; inactive means no such curve, though single readings can be large or run the other way; the % refers to the signal ratio;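 further: cells stimulated with carbachol in lithium chloride buffer; plate controls were DMSO basal wells for no effect and reference inhibitor wells for full effect; higher means more IMPase inhibition seen as more IP1 and lower FRET ratio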
Target sequence (P97697 whole entry, looked up): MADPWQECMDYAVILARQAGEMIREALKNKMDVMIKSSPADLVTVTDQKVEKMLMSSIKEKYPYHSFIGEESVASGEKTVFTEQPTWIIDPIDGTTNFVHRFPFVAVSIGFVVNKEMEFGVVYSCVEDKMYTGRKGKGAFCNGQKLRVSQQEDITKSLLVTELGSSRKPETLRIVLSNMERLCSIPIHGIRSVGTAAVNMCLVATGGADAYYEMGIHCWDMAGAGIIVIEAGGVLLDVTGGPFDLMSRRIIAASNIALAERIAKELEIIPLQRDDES
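Measured: the HTRF emission ratio (665/620 nm) plus the 620 nm donor channel, each fitted to the Hill equation to give AC50. Cells were CHO-M1 given compounds up to 46 uM and a 30 min carbachol stimulation at 37C.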
* hit, by the source's call; ? = inconclusive; . = no result given; ! = not active in a repeat; [ ] = remark or other dose. Unless noted, the call rests on the fitted dose curve; in most records, active means well fitted curve in the direction sought with a large enough effect; inconclusive means small, poorly fitted or top-dose-only effect, or another doubt; inactive means no such curve, though single readings can be large; an effect the other way counts as inactive or inconclusive. Unless noted, on the % scale 0 is the no-effect control and ±100 the full control effect.

SMILES	IMPase Li cell	NPSR antag	IMPase cell inh
O=c1c(C=NCc2cccs2)c(O)n(C2CCCCC2)c(=O)n1C1CCCCC1	0%[38.3 µM]	?	5
CC(C)[C@]1(O)[C@@H](OC(=O)c2ccc[nH]2)[C@]2(O)[C@@]3(C)C[C@@]4(O)O[C@@]5([C@H](O)[C@@H](C)CC[C@]35O)[C@]2(O)[C@]41C	4%	.	.
NC[C@H](O)c1cc(O)c(O)cc1F	.	.	2
CN(C)[C@@H]1C(=O)C(C(N)=O)=C(O)[C@]2(O)C(=O)C3=C(O)c4c(O)cccc4[C@@](C)(O)[C@H]3[C@H](O)[C@@H]12	-12%	.	-8[20.6 µM]
CC[C@H](CO)NC(=O)[C@@H]1C=C2c3cccc4c3c(cn4C)C[C@@H]2N(C)C1	.	.	0
CCOc1ccc(-c2c(C)n(-c3ccc(OCC)cc3)c3[n+]2CCCCC3)cc1	.	-29%	.
C[C@@H](O)CN(CCN(C[C@@H](C)O)C[C@@H](C)O)C[C@@H](C)O.O=[N+]([O-])O.[Cu]	-16%	.	.
O=C(c1cn(Cc2ccccc2)c2ccccc12)C1CC1	2%	10µM*	.
O=c1c(C=Nc2cccnc2Cl)c(O)n(CCCCl)c(=O)n1C1CCCCC1	4%	10µM*	-9
O=C(O)c1cc[c]([Hg][S]c2ncnc3nc[nH]c23)cc1	8%	.	.
CCC(=O)c1cn(Cc2ccccc2)c2ccccc12	-1%	36%	.
O=c1c(C=NCCN2CCNCC2)c(O)n(C2CCCCC2)c(=O)n1C1CCCCC1	23%[38.3 µM]	-20%[46.1 µM]	-1
C=C(C)[C@H]1[C@H]2OC(=O)[C@@H]1[C@]1(O)C[C@H]3O[C@]34C(=O)O[C@H]2[C@@]14C	3%	.	1[20.6 µM]
C/C=C(\C)C(=O)OC1C(C)=C2C(C1OC(=O)CCCCC)C(C)(OC(C)=O)CC(OC(=O)CCC)C1(O)C2OC(=O)C1(C)O (centres undefined)	.	4µM*	.
CCCN(CCC)C(=O)Cc1c(-c2ccc(Cl)cc2)nc2c(Cl)cc(Cl)cn12	10µM*	?	1
Ic1ccccc1CN[C@@H]1C2CCN(CC2)[C@H]1C(c1ccccc1)c1ccccc1	.	.	9
NC(N)=Nc1ccc2[nH]c3c(c2c1)C[C@]1(O)[C@@H]2Cc4ccc(O)c5c4[C@]1(CCN2CC1CC1)[C@H]3O5	.	.	20
CN[C@H]1C[C@H]2O[C@@](C)([C@H]1OC)n1c3ccccc3c3c4c(c5c6ccccc6n2c5c31)C(=O)NC4	5%	6.3µM*	.
O=C(O)c1cccc2c1NC(c1cccc([N+](=O)[O-])c1)C1CC(Sc3ccccc3[N+](=O)[O-])C(Cl)C21 (centres undefined)	27%	10µM*	.
Cc1ccc(N2C(=O)NC(=O)/C(=C/C=C/c3ccco3)C2=O)cc1	15%	-53%	-6
CC(C)c1ccc(N2C(=O)NC(=O)/C(=C/C=C/c3ccco3)C2=O)cc1	13%	6.3µM*	.
OCCN1CCN(CCCN2c3ccccc3Sc3ccc(C(F)(F)F)cc32)CC1	20%	?	2[20.6 µM]
N[C@@H](CP(=O)(O)O)C(=O)O	5%	.	.
COC(=O)[C@]1(C)C[C@H]1[C@H](NP(=O)(c1ccccc1)c1ccccc1)c1ccccc1	3%	13µM*	.
Cc1ccc(N2C(=O)NC(=O)/C(=C/c3ccoc3)C2=O)cc1	.	6%	.
SMILES	IMPase Li cell	NPSR antag	IMPase cell inh
COC(=O)c1ccccc1N=Cc1c(O)[nH]c(=S)[nH]c1=O	11µM*	-51%	.
CCOc1ccc(-n2nc3c(=S)[nH]nc(C)c3c2C)cc1	5µM*	6.3µM*	.
CN1CCc2nc(N)c(C#N)c(-c3ccccc3)c2C1	34%[38.3 µM]	-2%[46.1 µM]	-1[1.84 µM]
O[C@H](CN1CC1)[C@@H](O)CN1CC1	2%	.	.
Nc1ccccc1O.O.O=C(O)[C@H]1[O][Sb][O][C@H]1C(=O)O	7%	.	.
C[n+]1c(-c2ccccc2)cc(-c2ccc(Cl)cc2)cc1-c1ccccc1	13%	-6%	.
C=C(C)[C@H]1Cc2c(ccc3c2O[C@H]2COc4cc(OC)c(OC)cc4[C@@H]2C3=O)O1	.	.	13
Fc1ccc(C(OCCN2CCN(CCCc3ccccc3)CC2)c2ccc(F)cc2)cc1	18%	?	11
N[C@@H]1CCc2cc(O)c(O)cc2C1	.	.	9
C[C@]12CCC(=O)C=C1CC[C@@H]1[C@@H]2CC[C@@]2(C)[C@H]1CC[C@]2(C)O	2%	-34%	.
CCOc1ccccc1N=C1SCCCN1C	20%[38.3 µM]	-12%[46.1 µM]	-13
CN(C)c1ccc(-[n+]2c(-c3ccccc3)cc(-c3ccccc3)cc2-c2ccccc2)cc1	22%	13µM*	.
N[C@]1(C(=O)O)CC[C@@H](C(=O)O)C1 (racemic)	-26%	.	.
CO[C@H]1[C@H](O)[C@H](O[C@@H]2[C@H](Oc3cccc4c(O)c5c(=O)oc6ccc(C)c7c(=O)oc(c34)c5c67)O[C@@H](C)[C@H](O)[C@H]2O)O[C@@H](C)[C@@H]1O	3%	.	.
CCn1cnc2c(Nc3cccc(Cl)c3)nc(N[C@@H]3CCCC[C@H]3N)nc21	.	.	6
Cc1cc(C=C2C(=O)NC(=O)NC2=O)c(C)n1-c1ccc2c(c1)OCO2	14%	10%[46.1 µM]	9
CCCCCc1nc2c(c(=O)c3ccccc3n2C)c(=O)n1C1CCCCCC1	-9%	10µM*	-2
N=C(N)c1c(O)n(C2CCCCC2)c(=O)n(C2CCCCC2)c1=O	5%	10µM*	-5
CN1CCc2nc3sc(C#N)c(N)c3c(-c3cccs3)c2C1	36%[38.3 µM]	13µM*	12
FC(F)(F)c1ccc2c(c1)N(CCCN1CCN(CCCl)CC1)c1ccccc1S2	48%[38.3 µM]	7.9µM*	18
[N-]=[N+]=CC(=O)CC[C@H](N)C(=O)O	-11%	.	.
CC(C)(C)C(=O)c1cn(CC(=O)NCc2ccco2)c2ccccc12	6%	-17%	.
COC(=O)[C@H]1C[C@@H]1[C@H](NP(=O)(c1ccccc1)c1ccccc1)c1ccccc1	17%	1%	.
CC[C@@]1(O)C(=O)OCc2c1cc1n(c2=O)Cc2cc3cc(O)ccc3nc2-1	10µM*	.	.
Cc1ccccc1N1C(=O)NC(=O)/C(=C/c2ccc(N3CCOCC3)o2)C1=O	.	12%	.
SMILES	IMPase Li cell	NPSR antag	IMPase cell inh
CCCCCc1nc2ccccc2c(=O)n1-c1ccc(C)cc1	.	.	6
O=C(c1ccco1)c1cn(Cc2ccccc2Cl)c2ccccc12	43%[38.3 µM]	10µM*	2
O=C(c1ccco1)c1cn(Cc2ccccc2)c2ccccc12	44%[38.3 µM]	?	6
O=c1ccc2cc(O[C@H]3O[C@@H](CO)[C@@H](O)[C@@H](O)[C@@H]3O)c(O)cc2o1	-13%	.	-2[20.6 µM]
C[C@]12CC(=CO)C(=O)C[C@@H]1CC[C@@H]1[C@@H]2CC[C@@]2(C)[C@H]1CC[C@]2(C)O	.	6.3µM*	.
CCCOc1ccc2[nH]cc(C3=CCNCC3)c2n1	12%	.	-1
COC(=O)[C@@H]1[C@@H](C(=O)OC)C2(c3ccccc3-c3ccccc32)N(c2ccc(Cl)cc2)N1C#N	11%	6.3µM*	?
